Values of other authors in PubChem BioAssay AID977611.
Among all 3,900 compounds or so, about 3,900 (100%) were called active. Cut-off not given; nearly all actives show Kd up to about 4200 µM. So high a share suggests a set chosen from earlier hits. This is one part of the list. Where a SMILES comes first, the peptide text is derived from it. Non-standard residues stand in square brackets, D forms with d. Square brackets hold non-standard residues; d marks the D form. Residues, ends and D or L forms follow the SMILES beside them. Peptide text beside a SMILES is read from it. [ ]: non-standard residue; d: D form. Orn(CH(NH2)2) = NC(N)NCCC[C@H](N)C(=O)O; Nva = CCC[C@H](N)C(=O)O

Test: PubChem AID 977611
Conditions: PDB protein-ligand complexes, literature Kd

## CC[C@H](C)[C@H](NC(=O)[C@H](CCC(=O)O)NC(=O)[C@H](C)NC(=O)[C@H](CCC(N)=O)NC(=O)[C@H](CO)NC(=O)[C@H](CC(C)C)NC(=O)[C@@H](NC(=O)[C@@H](N)CO)[C@@H](C)CC)C(=O)N[C@@H](CC(=O)O)C(=O)N[C@@H](C)C(=O)N[C@@H](CC(C)C)C(=O)N[C@@H](CC(C)C)C(=O)N[C@@H](CC(N)=O)C(=O)O (H-SILSQAEIDALLN-OH)
protein: double mutant Chemotaxis protein cheYD13K Y106W, PDB entry 1u8t
  Kd: 55 µM (active)

## CC[C@H](C)[C@H](NC(=O)[C@H](CC(C)C)NC(=O)[C@H](CCCCN)NC(=O)[C@H](CCC(N)=O)NC(=O)[C@@H](N)CCC(=O)O)C(=O)N[C@@H](CO)C(=O)N[C@@H](CCC(=O)O)C(=O)N[C@@H](CCC(=O)O)C(=O)N[C@@H](CC(=O)O)C(=O)N[C@@H](CC(C)C)C(=O)N[C@@H](CC(N)=O)C(=O)O (H-EQKLISEEDLN-OH)
protein: Monoclonal anti-c-myc antibody 9E10, PDB entry 2or9
  Kd: 0.5 µM (active)

## H-SEAAASTAVVIA-OH
protein: human antithrombin, PDB entry 1br8
  Kd: 18 µM (active)

## Cn1c(CNc2ccc(C(=N)N)cc2)nc2cc(C(=O)N(CCC(=O)O)c3ccccn3)ccc21
protein: humanized anti dabigatran Fab, PDB entry 4jn2
  Kd: 2.1e-06 µM (active)

## CCC1=CNN2C(NCc3ccc[n+]([O-])c3)CC(N3CCCC[C@H]3CCO)NC12 (some centres not stated)
protein: Bromodomain testis-specific protein, PDB entry 4kcx
  Kd: 37 µM (active)

## CCCCCCCC(=O)O[C@@H]1[C@@H](OC(=O)[C@@H](C)CC)[C@@H](C)[C@H]2[C@H]1[C@@](C)(OC(C)=O)C[C@H](O[C@@H](O)CCC)[C@@]1(O[C@H](O)CCC)[C@H]2O[C@@H](O)[C@@]1(C)O
protein: SERCA1a, PDB entry 4j2t
  Kd: 0.011 µM (active)

## CSCC[C@H](NC(=O)[C@H](CC(C)C)NC(=O)[C@H](C)NC(=O)[C@@H](NC(=O)[C@H](CC(N)=O)NC(=O)[C@H](CO)NC(=O)CNC(=O)[C@H](CCCNC(N)N)NC(=O)[C@H](CCCNC(N)N)NC(=O)[C@H](CCC(=O)O)NC(=O)[C@H](CCC(N)=O)NC(=O)[C@H](CC(C)C)NC(=O)[C@@H](N)CCCNC(N)N)C(C)C)C(=O)N[C@@H](CC(C)C)C(=O)N[C@@H](CC(=O)O)C(=O)N[C@@H](CS)C(=O)O (H-[Orn(CH(NH2)2)]LQE[Orn(CH(NH2)2)][Orn(CH(NH2)2)]GSNVALMLDC-OH)
protein: Mitogen-activated protein kinase 1, PDB entry 2gph
  Kd: 5 µM (active)

## CC(C)C[C@H](NC(=O)CNC(=O)[C@H](CC(C)C)NC(=O)[C@@H](NC(=O)[C@H](CC(C)C)NC(=O)[C@H](CCC(N)=O)NC(=O)[C@@H](N)CCCNC(N)N)C(C)C)C(=O)O (HELM PEPTIDE1{[NC(N)NCCC[C@H](N)C(=O)[*:2]].Q.L.V.L.G.L}$$$$V2.0)
protein: DNA polymerase III, PDB entry 1ok7
  Kd: 1.2 µM (active)

## CC[C@H](C)[C@H](NC(=O)[C@H](CC(=O)O)NC(=O)[C@H](CCC(=O)O)NC(=O)[C@H](CC(C)C)NC(=O)CNC(=O)[C@H](C)NC(=O)[C@H](C)N)C(=O)N[C@H](C(=O)N[C@@H](CCCNC(N)N)C(=O)N[C@@H](CCCCN)C(=O)N[C@@H](C)C(=O)N[C@@H](CC(C)C)C(=O)N[C@@H](CCSC)C(=O)NCC(=O)N[C@H](C=O)CO)[C@@H](C)CC (H-AAGLEDII[Orn(CH(NH2)2)]KALMGS-aldehyde)
protein: Glucocorticoid receptor, PDB entry 3h52
  Kd: 14 µM (active)

## CC[C@H](C)[C@H](NC(=O)[C@H](CCSC)NC(=O)CNC(=O)[C@H](CCCNC(N)N)NC(=O)[C@@H](N)CCC(N)=O)C(=O)O (H-Q[Orn(CH(NH2)2)]GMI-OH)
protein: Response regulator aspartate phosphatase F, PDB entry 4i9c
  Kd: 3.1 µM (active)

## CC[C@H](C)[C@H](NC(=O)[C@@H](N)CCCNC(N)N)C(=O)N[C@@H](CO)C(=O)N[C@@H](C)C(=O)N[C@@H](CC(=O)O)C(=O)N[C@@H](C)C(=O)N[C@@H](CCSC)C(=O)N[C@@H](CCSC)C(=O)N[C@@H](CCC(N)=O)C(=O)N[C@@H](C)C(=O)N[C@@H](CC(C)C)C(=O)N[C@@H](CC(C)C)C(=O)NCC(=O)N[C@@H](C)C(=O)N[C@@H](CCCNC(N)N)C(=O)N[C@@H](C)C(=O)N[C@@H](CCCCN)C(=O)O (H-[Orn(CH(NH2)2)]ISADAMMQALLGA[Orn(CH(NH2)2)]AK-OH)
protein: Regulatory Domain of Human Cardiac Troponin C and Ca2+, PDB entry 2krd
  Kd: 2000 µM (active)
protein: human Cardiac Troponin-C(cNTnCCa2+), PDB entry 1mxl
  Kd: 154 µM (active)

## CSCC[C@H](NC(=O)CNC(=O)[C@H](C)NC(=O)[C@@H](N)CCC(=O)O)C(=O)N[C@H](C(=O)N[C@@H](CC(C)C)C(=O)NCC(=O)N[C@@H](C)C(=O)N[C@@H](CCCNC(N)N)C(=O)N[C@@H](CCCCN)C(=O)N[C@@H](CC(C)C)C(=O)N[C@@H](CCCCN)C(=O)N[C@@H](CCCCN)C(=O)N[C@@H](CC(C)C)C(=O)NCC(=O)O)[C@@H](C)O (H-EAGMTLGA[Orn(CH(NH2)2)]KLKKLG-OH)
protein: Importin subunit alpha-2, PDB entry 3btr
  Kd: 5 µM (active)

## CC[C@H](C)[C@H](NC(=O)[C@H](C)NC(=O)[C@H](CC(C)C)NC(=O)[C@H](CCC(N)=O)NC(=O)[C@H](CCCNC(N)N)NC(=O)CNC(=O)[C@@H](NC(=O)[C@H](CCC(N)=O)NC(=O)CN)C(C)C)C(=O)N[C@H](C(=O)NCC(=O)N[C@@H](CC(=O)O)C(=O)N[C@@H](CC(=O)O)C(=O)N[C@H](C(=O)N[C@@H](CC(N)=O)C(=O)N[C@@H](CCCNC(N)N)C(=O)O)[C@@H](C)CC)[C@@H](C)CC
protein: BCL-XL, PDB entry 1bxl
  Kd: 0.34 µM (active)

## CC[C@H](C)[C@H](NC(=O)[C@H](CCC(=O)O)NC(=O)[C@H](CCC(=O)O)NC(=O)[C@@H](N)CC(=O)O)C(=O)N[C@@H](CCC(=O)O)C(=O)N[C@@H](CCCNC(N)N)C(=O)N[C@@H](CCC(N)=O)C(=O)N[C@@H](CC(C)C)C(=O)N[C@@H](CCCCN)C(=O)N[C@@H](C)C(=O)N[C@@H](CC(C)C)C(=O)NCC(=O)N[C@H](C(=O)N[C@@H](CC(=O)O)C(=O)O)C(C)C (H-DEEIE[Orn(CH(NH2)2)]QLKALGVD-OH)
protein: Vacuolar protein sorting-associating protein 4B, PDB entry 2jqk
  Kd: 402 µM (active)

## COc1ccc2c(c1OC)CN(C)c1c-2ccc2cc3c(cc12)OCO3
protein: Chitinase A, PDB entry 3arw
  Kd: 0.7 µM (active)

## O=C(O)[C@@H]1COc2ccccc2O1
protein: Pantothenate synthetase (T2A, E77G mutation), PDB entry 4de5
  Kd: 700 µM (active)
protein: Pantothenate synthetase (T2A, E77G mutation), PDB entry 4g5f
  Kd: 900 µM (active)

## CC(=O)NCCCC[C@H](NC(=O)[C@H](CCCNC(N)N)NC(=O)CNC(=O)[C@H](Cc1ccc(O)cc1)NC(=O)[C@@H](N)CO)C(=O)N[C@@H](CCCCN)C(=O)N[C@@H](CCCNC(N)N)C(=O)N[C@@H](CCCNC(N)N)C(=O)N[C@@H](CCC(N)=O)C(=O)N[C@@H](CCCNC(N)N)C(=O)N[C@@H](CS)C(=O)O (H-SYG[Orn(CH(NH2)2)]K(Ac)K[Orn(CH(NH2)2)][Orn(CH(NH2)2)]Q[Orn(CH(NH2)2)]C-OH)
protein: p300/CBP-associated factor (PCAF), PDB entry 1jm4
  Kd: 10 µM (active)

## CC(C)C[C@H](NC(=O)[C@H](CCC(N)=O)NC(=O)[C@H](CS)NC(=O)[C@H](CO)NC(=O)[C@@H](N)CC(C)C)C(=O)N[C@@H](Cc1ccc(O)cc1)C(=O)N[C@@H](CCC(N)=O)C(=O)N[C@@H](CCCNC(N)N)C(=O)O (H-LSCQLYQ[Orn(CH(NH2)2)]-OH)
protein: Thymidylate synthase, PDB entry 3n5e
  Kd: 0.151 µM (active)

## CC(C)C[C@H](NC(=O)[C@H](CCCNC(N)N)NC(=O)[C@H](CCC(N)=O)NC(=O)[C@H](Cc1ccc(O)cc1)NC(=O)[C@@H](N)CC(=O)O)C(=O)O (H-DYQ[Orn(CH(NH2)2)]L-OH)
protein: AP-3 complex subunit mu-1, PDB entry 4ikn
  Kd: 14 µM (active)

## CSCC[C@H](N)C(=O)N[C@@H](C)C(=O)N[C@@H](CO)C(=O)O (H-Met-Ala-Ser-OH)
protein: human-like mitochondrial peptide deformylase (G47C, L112E mutant), PDB entry 4je8
  Kd: 6.1 µM (active)

## CC(C)[C@H](NC(=O)[C@H](CC(=O)O)NC(=O)[C@@H](NC(=O)[C@H](CC(=O)O)NC(=O)[C@H](CO[P+](O)(O)O)NC(=O)[C@@H](N)CC(=O)O)[C@@H](C)O[P+](O)(O)O)C(=O)N[C@@H](CCC(=O)O)C(=O)N[C@@H](CCC(=O)O)C(=O)O
protein: DNA topoisomerase 2-binding protein 1, PDB entry 3ueo
  Kd: 94 µM (active)

## CSCC[C@H](NC(=O)[C@H](CCCNC(N)N)NC(=O)[C@H](CO)NC(=O)[C@H](C)N)C(=O)N[C@@H](CCC(=O)O)C(=O)N[C@@H](CCC(=O)O)C(=O)N[C@H](C(=O)N[C@@H](CC(=O)O)C(=O)O)C(C)C (H-AS[Orn(CH(NH2)2)]MEEVD-OH)
protein: Protein UNC-45, PDB entry 4i2z
  Kd: 13.5 µM (active)

## H-AEDDVE-OH
protein: AH RECEPTOR-INTERACTING PROTEIN, PDB entry 4apo
  Kd: 12.3 µM (active)

## CSCC[C@H](NC(=O)[C@H](CCC(=O)O)NC(=O)[C@@H](NC(=O)[C@H](CC(=O)O)NC(=O)[C@H](C)N)[C@@H](C)O)C(=O)N[C@@H](CCC(=O)O)C(=O)N[C@@H](CCC(=O)O)C(=O)N[C@H](C(=O)N[C@@H](CC(=O)O)C(=O)O)C(C)C (H-ADTEMEEVD-OH)
protein: TPR repeat-containing protein associated with Hsp90, PDB entry 2lsv
  Kd: 5.41 µM (active)

## CC(=O)N[C@@H](CC(=O)O)C(=O)N[C@@H](CCC(=O)O)C(=O)N[C@H](C(=O)N[C@@H](CC(=O)O)[C@@H](C)O)C(C)C
protein: Procaspase-3 (D175A mutation), PDB entry 4jr0
  Kd: 0.0063 µM (active)

## CCC[C@H](NC(=O)[C@@H](N)CO)C(=O)N[C@@H](CCSC)C(=O)N[C@@H](C)C(=O)N[C@@H](CCC(=O)O)C(=O)N[C@H](C(=O)N[C@@H](CC(=O)O)C(=O)O)C(C)C (H-S[Nva]MAEVD-OH)
protein: AH RECEPTOR-INTERACTING PROTEIN, PDB entry 4aif
  Kd: 14.4 µM (active)

## CC(C)C[C@H](NC(=O)[C@H](CCC(=O)O)NC(=O)CNC(=O)[C@@H](NC(=O)[C@H](CO[P+](O)(O)O)NC(=O)[C@@H]1CCCN1C(=O)[C@H](CC(=O)O)NC(=O)[C@@H](NC(=O)[C@H](CCC(=O)O)NC(=O)[C@@H](N)CCCCN)C(C)C)[C@@H](C)O)C(=O)N[C@@H](CCC(N)=O)C(=O)O
protein: Kelch-like ECH-associated protein 1, PDB entry 3wdz
  Kd: 0.12 µM (active)

## CSCC[C@H](NC(=O)[C@H](CCCCN)NC(=O)[C@H](CCC(=O)O)NC(=O)[C@H](CCCCN)NC(=O)[C@H](CCCNC(N)N)NC(=O)[C@@H]1CCCN1C(=O)[C@@H]1CCCN1C(=O)[C@@H](NC(=O)[C@H](CC(C)C)NC(=O)[C@@H]1CCCN1C(=O)[C@@H]1CCCN1C(=O)[C@H](CCC(N)=O)NC(=O)CN)C(C)C)C(=O)N[C@@H](CCCNC(N)N)C(=O)NCC(=O)N[C@@H](CCCCN)C(=O)O (H-GQPPLVPP[Orn(CH(NH2)2)]KEKM[Orn(CH(NH2)2)]GK-OH)
protein: Grb2-related adaptor protein 2(SH3 domain), PDB entry 1uti
  Kd: 2.4 µM (active)

## CSCC[C@H](NC(=O)[C@@H]1CCCN1C(=O)[C@@H](N)[C@@H](C)O)C(=O)N[C@H](C(=O)N[C@@H](CC(N)=O)C(=O)N[C@@H](CCCNC(N)N)C(=O)N[C@@H](CCC(=O)O)C(=O)N[C@@H](CC(N)=O)C(=O)N[C@@H](CCCCN)C(=O)O)C(C)C (H-TPMVN[Orn(CH(NH2)2)]ENK-OH)
protein: STAM2 SH3 domain, PDB entry 1uj0
  Kd: 27 µM (active)

## CC(C)C[C@H](NC(=O)[C@H](CCCNC(N)N)NC(=O)[C@@H](N)CCCNC(N)N)C(=O)N[C@@H](CCC(N)=O)C(=O)N[C@@H](CCCCN)C(=O)NCC(=O)N[C@@H](CC(N)=O)C(=O)N[C@@H](CC(C)C)C(=O)N1CCC[C@H]1C(=O)N[C@H](C(=O)N[C@@H](CCCNC(N)N)C(=O)O)C(C)C (H-[Orn(CH(NH2)2)][Orn(CH(NH2)2)]LQKGNLPV[Orn(CH(NH2)2)]-OH)
protein: ERK2, PDB entry 2fys
  Kd: 44 µM (active)
